Measured values as given in the supplement of paper PMC8773631.
Counter-ions that a name gives are not always drawn. ± gives the uncertainty stated by the source.

System: NCC-MFS5-C1
Experiment: cell viability relative to DMSO control; higher = less growth inhibition
Settings: 10 µM; treatment time: 3 days
Protocol: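 NCC-MFS5-C1 myxofibrosarcoma cells (1x10^4 per well, 384-well) were treated on day 2 with 10 µM of each drug. On day 5, viability was read by CCK-8 absorbance at 450 nm and normalised to the DMSO control (%), n = 2.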

In order of rising cell viability:
1. CC(=O)[C@]1(O)Cc2c(O)c3c(c(O)c2[C@@H](O[C@H]2C[C@H](N)[C@H](O)[C@H](C)O2)C1)C(=O)c1ccccc1C3=O [Idarubicin HCl]  0.409 ± 0.53%
2. Cc1ccc(NC(=O)c2ccc(CN3CC[C@H](N(C)C)C3)c(C(F)(F)F)c2)cc1Nc1nccc(-c2cncnc2)n1 [Bafetinib (INNO-406)]  2.79 ± 1.9%
3. O=C(CCCCCCC(=O)Nc1ccccc1)NO [Vorinostat (SAHA, MK0683)]  34.5 ± 7.2%
4. O=C1NC(=O)[C@@H](c2cn3c4c(cccc24)CCC3)[C@@H]1c1c[nH]c2ccccc12 [Tivantinib (ARQ 197)]  48.3 ± 1.5%
5. COc1cc(N2CCC(N3CCN(C)CC3)CC2)ccc1Nc1ncc(Cl)c(Nc2ccccc2S(=O)(=O)C(C)C)n1  52.7 ± 1.8%
6. CS(=O)(=O)CCNCc1ccc(-c2ccc3ncnc(Nc4ccc(OCc5cccc(F)c5)c(Cl)c4)c3c2)o1 [Lapatinib]  58.6 ± 2.2%
7. FC(F)(F)c1ccc(CNc2ccc(Cc3c[nH]c4ncc(Cl)cc34)cn2)cn1 [Pexidartinib (PLX3397)]  72.5 ± 5.8%
8. CN(Cc1cnc2nc(N)nc(N)c2n1)c1ccc(C(=O)N[C@@H](CCC(=O)O)C(=O)O)cc1 [Methotrexate]  80.2 ± 3.6%
9. CS(=O)(=O)OCCCCOS(C)(=O)=O [Busulfan]  83.3%
10. O=NN(CCCl)C(=O)NC1CCCCC1 [Lomustine]  84.1 ± 18%
11. CCOC(=O)[C@H](CCc1ccccc1)N[C@H]1CS[C@H](c2cccs2)CN(CC(=O)O)C1=O [Temocapril HCl]  86 ± 1.2%
12. C=CC[C@@H]1/C=C(\C)C[C@H](C)C[C@H](OC)[C@H]2O[C@@](O)(C(=O)C(=O)N3CCCC[C@H]3C(=O)O[C@H](/C(C)=C/[C@@H]3CC[C@@H](O)[C@H](OC)C3)[C@H](C)[C@@H](O)CC1=O)[C@H](C)C[C@@H]2OC [Tacrolimus (FK506)]  93.7 ± 7.5%
13. CO[C@H](C(=O)[C@@H](O)[C@@H](C)O)[C@@H]1Cc2cc3cc(O[C@H]4C[C@@H](O[C@H]5C[C@@H](O)[C@H](O)[C@@H](C)O5)[C@H](O)[C@@H](C)O4)c(C)c(O)c3c(O)c2C(=O)[C@H]1O[C@H]1C[C@@H](O[C@H]2C[C@@H](O[C@H]3C[C@](C)(O)[C@H](O)[C@@H](C)O3)[C@H](O)[C@@H](C)O2)[C@H](O)[C@@H](C)O1 [Mithramycin A]  97.4 ± 4%
